Where “and” joins values, the source holds several entries; their conditions need not be identical. Identical values can stand only once. About 79,000 compounds went through this panel and 15% of them were active in at least one assay; those are over-represented in the sample as a whole. More than one record can exist for a structure, and the calls need not agree. Calls of active or inactive are those of the source. No stated cut-off is given here; in the data, active means growth inhibition above about 70%; inactive means the rest.
What was measured:
[1] = NCI Yeast Anticancer Drug Screen. Data for the mlh1 strain (AID 171);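 further: 0% = growth of vehicle-treated control cultures of the same strain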; details: S. cerevisiae mlh1 strain growth inhibition, stronger effect = higher value
How it was run: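 Yeast carrying a defined genetic alteration in DNA damage repair or cell cycle control were exposed to test compounds. Growth inhibition was measured relative to vehicle-treated controls.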

[2] = NCI Yeast Anticancer Drug Screen. Data for the mlh1 rad18 strain (AID 175); details: S. cerevisiae mlh1 rad18 strain growth inhibition, stronger effect = higher value
How it was run: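 Growth inhibition of the yeast strain was measured after compound exposure and expressed relative to vehicle-treated controls. The strain carries defined defects in DNA damage repair.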

[3] = NCI Yeast Anticancer Drug Screen. Data for the rad18 strain (AID 177); details: S. cerevisiae rad18 mutant growth inhibition, stronger effect = higher value
How it was run: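 Yeast carrying a defined DNA damage repair alteration were exposed to compounds. Growth inhibition was expressed relative to vehicle-treated controls.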

[4] = NCI Yeast Anticancer Drug Screen. Data for the wt1 strain (AID 149);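 further: 0% = growth of vehicle-treated wt1 cultures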; details: S. cerevisiae wt1 strain (SPY 50644) growth inhibition, stronger effect = higher value
How it was run: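 Readout: yeast growth inhibition, normalised to vehicle controls, in the wt1 strain exposed to test compounds.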

[5] = NCI Yeast Anticancer Drug Screen. Data for the rad50EPP+ strain (AID 151);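 further: 0% = growth of vehicle-treated control cultures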; details: S. cerevisiae rad50 mutant strain, stronger effect = higher value
How it was run: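 Yeast strain carrying rad50 alteration (rad50EPP+) exposed to compounds; growth inhibition measured relative to vehicle-treated controls.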

[6] = NCI Yeast Anticancer Drug Screen. Data for the mgt1 strain (AID 153); details: S. cerevisiae mgt1 mutant growth inhibition, stronger effect = higher value
How it was run: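 Yeast mgt1 strain (DNA repair/cell-cycle alteration panel) exposed to compounds; growth inhibition measured relative to vehicle-treated controls.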

[7] = NCI Yeast Anticancer Drug Screen. Data for the rad50 strain (AID 155);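 further: 0% = growth of vehicle-only cultures of the same strain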; details: S. cerevisiae rad50 strain growth inhibition, stronger effect = higher value
How it was run: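 Compounds were tested on a yeast strain with an engineered DNA damage repair alteration; the reported value is growth inhibition normalised to vehicle treatment.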

[8] = NCI Yeast Anticancer Drug Screen. Data for the mec2-1 strain (AID 157); details: S. cerevisiae mec2-1 strain, stronger effect = higher value
How it was run: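 mec2-1 yeast strain, carrying an alteration in DNA damage repair or cell cycle control, was exposed to compounds; growth inhibition was measured relative to vehicle-treated controls.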

[9] = NCI Yeast Anticancer Drug Screen. Data for the rad14 strain (AID 159);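 further: 0% = growth of vehicle-treated control cultures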; details: S. cerevisiae rad14 strain growth inhibition, stronger effect = higher value
How it was run: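 Compound-treated yeast with a defined DNA-repair lesion; growth inhibition normalised to vehicle-treated cultures.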

[10] = NCI Yeast Anticancer Drug Screen. Data for the sgs1 mgt1 strain (AID 161);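 further: 0% = growth of cultures given vehicle only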; details: S. cerevisiae sgs1 mgt1 strain, stronger effect = higher value
How it was run: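 Percent growth inhibition was derived by comparing compound-exposed mutant yeast with vehicle-exposed cultures. The strain carries alterations in DNA damage repair.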

[11] = NCI Yeast Anticancer Drug Screen. Data for the CLN2oe strain (AID 163);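 further: 0% = growth of vehicle-only control cultures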; details: S. cerevisiae CLN2oe strain, stronger effect = higher value
How it was run: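 Yeast cells carrying a defined cell-cycle control alteration were exposed to test compounds. Growth inhibition was scored against vehicle-treated control cultures.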

[12] = NCI Yeast Anticancer Drug Screen. Data for the cln2 rad14 strain (AID 165);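 further: 0% = growth equal to vehicle treated cultures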; details: S. cerevisiae cln2 rad14 strain, stronger effect = higher value
How it was run: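 Yeast carrying cln2 and rad14 alterations (cell cycle control and DNA damage repair) were exposed to compounds. Growth inhibition was measured against vehicle-treated controls.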

[13] = NCI Yeast Anticancer Drug Screen. Data for the bub3 strain (AID 167); details: S. cerevisiae bub3 mutant strain, stronger effect = higher value
How it was run: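 Growth of a checkpoint-deficient yeast mutant is measured after compound exposure. Values represent inhibition relative to vehicle.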

[14] = NCI Yeast Anticancer Drug Screen. Data for the wt2 strain (AID 169);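 further: 0% = growth of vehicle-treated yeast cultures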; details: S. cerevisiae wt2 strain growth inhibition, stronger effect = higher value
How it was run: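 Yeast cells were exposed to test compounds, and growth inhibition was measured relative to vehicle-treated controls.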

[15] = NCI Yeast Anticancer Drug Screen. Data for the sgs1 strain (AID 173);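 further: 0% = growth of vehicle-only control cultures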; details: S. cerevisiae sgs1 mutant, stronger effect = higher value
How it was run: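 Yeast mutant strains carrying defined defects in DNA damage repair or cell cycle control were exposed to test compounds. Growth inhibition was scored against vehicle-treated controls.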

[16] = at 5.0 µM (retest, dose inferred, filed as 0.5)
[17] = at 50.0 µM (retest, dose inferred, filed as 5.0)

Measured: growth inhibition

CC1C=CN(N(C)C)C2=C1C(=O)c1cnccc1C2=O (centres undefined)
active: [1]; at 33.0 µM 89% | [1]; at 100.0 µM 97% | [2]; [16] 83% | [2]; [17] 95% | [2]; at 50.0 µM 89.8% | [3]; at 3.7 µM 87% | [3]; at 11.0 µM 90% | [3]; at 33.0 µM 96% | [3]; at 100.0 µM 96%
inactive: [1]; at 1.2 µM -48% | [1]; at 3.7 µM -23% | [1]; at 11.0 µM 40% | [3]; at 1.2 µM 66%

COc1ccc2[nH]c3c(C)c4cc[n+](C)cc4c(C)c3c2c1
41% (inactive) and 82% (active): [3]; at 100.0 µM
50% (inactive) and 82% (active): [15]; at 100.0 µM
inactive: [4]; at 1.2 µM 18% and 15% | [4]; at 3.7 µM 45% and 16% | [4]; at 11.0 µM 45% and 26% | [4]; at 33.0 µM 43% and 41% | [4]; at 100.0 µM 43% and 63% | [5]; at 1.2 µM 39% and 24% | [5]; at 3.7 µM 64% and 62% | [6]; at 1.2 µM 15% and 2% | [6]; at 3.7 µM 28% and 12% | [6]; at 11.0 µM 26% and 24% | [6]; at 33.0 µM 38% and 29% | [6]; at 100.0 µM 39% and 55% | [7]; at 1.2 µM 22% and 7% | [7]; at 3.7 µM 35% and 34% | [7]; [16] 29% and 31% | [7]; at 11.0 µM 60% | [7]; at 50.0 µM 31.6% and 64.8% | [8]; at 1.2 µM 15% and 23% | [8]; at 3.7 µM 45% and 18% | [8]; [16] 9% and 3% | [8]; at 11.0 µM 53% and 27% | [8]; at 33.0 µM 44% and 36% | [8]; [17] 44% and 16% | [8]; at 50.0 µM 21.2% and 56.6% | [8]; at 100.0 µM 53% and 61% | [9]; at 1.2 µM 0% and 6% | [9]; at 3.7 µM 17% and 15% | [9]; at 11.0 µM 25% | [9]; at 33.0 µM 27% and 40% | [9]; at 100.0 µM 36% and 61% | [10]; [16] 18% and 28% | [10]; [17] 41% and 52% | [10]; at 50.0 µM 45.8% and 36.4% | [11]; at 1.2 µM 45% and -9% | [11]; at 3.7 µM 45% and 0% | [11]; at 11.0 µM 55% and -5% | [11]; at 33.0 µM 50% and 20% | [11]; at 100.0 µM 40% and 66% | [12]; [16] 2% and 24% | [12]; [17] 25% and 30% | [12]; at 50.0 µM 39.2% and 23.3% | [13]; at 1.2 µM 18% and 8% | [13]; at 3.7 µM 30% and 22% | [13]; [16] 19% and 2% | [13]; at 11.0 µM 28% and 23% | [13]; at 33.0 µM 33% and 32% | [13]; [17] 50% and 20% | [13]; at 50.0 µM 22.9% and 34.1% | [14]; at 1.2 µM -13% and -31% | [14]; at 3.7 µM -14% and -11% | [14]; at 11.0 µM -15% and -11% | [14]; at 33.0 µM -13% and 14% | [15]; at 1.2 µM 18% and 25% | [15]; at 3.7 µM 32% and 39% | [15]; at 11.0 µM 51% and 42% | [15]; at 33.0 µM 42% and 52% | [2]; [16] 23% and 19% | [2]; [17] 52% and 32% | [2]; at 50.0 µM 56.5% | [3]; at 1.2 µM 23% and 27% | [3]; at 3.7 µM 40% and 35% | [3]; at 11.0 µM 38% | [3]; at 33.0 µM 45% and 44%
active: [5]; at 11.0 µM 70% and 73% | [5]; at 33.0 µM 73% and 82% | [5]; at 100.0 µM 87% and 89% | [7]; at 33.0 µM 78% and 88% | [7]; [17] 85% and 82% | [7]; at 100.0 µM 92% and 94%
30% (inactive) and 79% (active): [13]; at 100.0 µM
11% (inactive) and 73% (active): [14]; at 100.0 µM

CCCCCCCCCCCCCCCCOCC(Cl)COP(=O)(O)OP(=O)(O)OCC1OC(n2cnc3c(N)ncnc32)C(O)C1O (centres undefined)
active: [5]; at 100.0 µM 97% | [6]; at 100.0 µM 85% | [7]; at 11.0 µM 75% | [7]; at 33.0 µM 86% | [7]; [17] 93% | [7]; at 100.0 µM 86% | [8]; [17] 73% | [10]; [16] 74% | [10]; [17] 96% | [10]; at 50.0 µM 88.4% | [12]; [17] 79% | [13]; [17] 73% | [1]; at 100.0 µM 78% | [15]; at 11.0 µM 93% | [15]; at 33.0 µM 95% | [15]; at 100.0 µM 92% | [2]; [17] 92%
inactive: [4]; at 1.2 µM 21% | [4]; at 3.7 µM 35% | [4]; at 11.0 µM 46% | [4]; at 33.0 µM 54% | [4]; at 100.0 µM 51% | [5]; at 1.2 µM 20% | [5]; at 3.7 µM 24% | [5]; at 11.0 µM 43% | [5]; at 33.0 µM 67% | [6]; at 1.2 µM 15% | [6]; at 3.7 µM 14% | [6]; at 11.0 µM 55% | [6]; at 33.0 µM 68% | [7]; at 1.2 µM 14% | [7]; at 3.7 µM 28% | [7]; [16] 49% | [7]; at 50.0 µM 54.4% | [8]; at 1.2 µM 14% | [8]; at 3.7 µM 6% | [8]; [16] 36% | [8]; at 11.0 µM 19% | [8]; at 33.0 µM 11% | [8]; at 50.0 µM 33.4% | [8]; at 100.0 µM 47% | [9]; at 1.2 µM 10% | [9]; at 3.7 µM 6% | [9]; at 11.0 µM 29% | [9]; at 33.0 µM 35% | [9]; at 100.0 µM 46% | [11]; at 1.2 µM 2% | [11]; at 3.7 µM 2% | [11]; at 11.0 µM -4% | [11]; at 33.0 µM 24% | [11]; at 100.0 µM 31% | [12]; [16] 24% | [12]; at 50.0 µM -30.4% | [13]; at 1.2 µM -12% | [13]; at 3.7 µM -25% | [13]; [16] 10% | [13]; at 11.0 µM -8% | [13]; at 33.0 µM 9% | [13]; at 50.0 µM 28.2% | [13]; at 100.0 µM 39% | [14]; at 1.2 µM -2% | [14]; at 3.7 µM -3% | [14]; at 11.0 µM 11% | [14]; at 33.0 µM 19% | [14]; at 100.0 µM 57% | [1]; at 1.2 µM 10% | [1]; at 3.7 µM -1% | [1]; at 11.0 µM 53% | [1]; at 33.0 µM 63% | [15]; at 1.2 µM 40% | [15]; at 3.7 µM 64% | [2]; [16] 36% | [2]; at 50.0 µM 48% | [3]; at 1.2 µM -4% | [3]; at 3.7 µM 0% | [3]; at 11.0 µM 22% | [3]; at 33.0 µM 39% | [3]; at 100.0 µM 59%
